Among the data in PubChem BioAssay (EPA / NIEHS) are outcome and AC50 values, retold here.

Assay [1] addresses rat Glutamate, MK-801 Agonist Site (GluNMDA_MK801), Grin1 (gene 24408) (UniProt P35439). Put plainly: NVS_LGIC_rGluNMDA_MK801_Agonist: NovaScreen (NVS) Ligand-Gated Ion Channel Assay for rat Glutamate, MK-801 Agonist Site (GluNMDA_MK801) (AID 2283340). The procedure, abridged: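 Radioligand binding at MK-801 site in rat forebrain membranes, 1.5 h incubation, filter-based scintillation counting. Initially 25 uM in duplicate; actives then run in concentration-response up to 50 uM, fitted for gain of signal versus DMSO.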

Assay [2] addresses rat Oxytocin Receptor (OXT), Oxtr (gene 25342) (UniProt P70536). As to the kind of experiment: NVS_GPCR_rOXT: NovaScreen (NVS) G Protein-Coupled Receptor Assay for rat Oxytocin Receptor (OXT) (AID 2283330). The procedure, abridged:
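Radioligand displacement on rat uterine membranes, 1 h incubation, filter-based scintillation counting. Chemicals were screened in duplicate at 25 uM, and those passing threshold were retested in concentration-response up to 50 uM. Loss of binding was fitted versus DMSO.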

Assay [3] deals with Small conductance calcium-activated potassium channel protein 1 (Rattus norvegicus) (UniProt P70606). Put plainly: NVS_IC_rKCaCh: NovaScreen (NVS) Ion Channel Assay for rat Potassium Channel, Ca2+ Act., VI (KCaCh) (AID 2283336). The essentials: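 Radioligand binding to rat forebrain membranes, cell-free, read 1 hour after dosing by filter-based scintillation counting. Compounds first run in duplicate at 25 uM, actives then in concentration series; loss of signal vs DMSO indicates displacement.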
Chain of Small conductance calcium-activated potassium channel protein 1 (Rattus norvegicus) (P70606 whole entry, looked up): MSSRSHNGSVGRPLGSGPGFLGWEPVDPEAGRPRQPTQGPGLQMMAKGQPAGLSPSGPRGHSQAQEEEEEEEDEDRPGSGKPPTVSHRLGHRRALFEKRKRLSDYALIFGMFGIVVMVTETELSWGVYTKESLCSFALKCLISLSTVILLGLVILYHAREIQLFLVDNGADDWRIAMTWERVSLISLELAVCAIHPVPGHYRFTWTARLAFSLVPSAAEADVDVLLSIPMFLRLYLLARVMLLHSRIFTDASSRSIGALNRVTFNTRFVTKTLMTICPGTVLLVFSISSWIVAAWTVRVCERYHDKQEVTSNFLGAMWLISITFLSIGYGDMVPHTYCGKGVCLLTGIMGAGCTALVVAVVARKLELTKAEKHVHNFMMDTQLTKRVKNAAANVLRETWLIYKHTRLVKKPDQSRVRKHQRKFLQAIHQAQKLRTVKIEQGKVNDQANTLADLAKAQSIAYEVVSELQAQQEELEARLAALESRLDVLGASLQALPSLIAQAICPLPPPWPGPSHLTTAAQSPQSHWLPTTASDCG

In assay [4] the target is rat Glycine Receptor, Strychnine-sensitive (GlyRStrySens), Glra1 (gene 25674) (UniProt P07727). Put plainly: NVS_LGIC_rGlyRStrySens: NovaScreen (NVS) Ligand-Gated Ion Channel Assay for rat Glycine Receptor, Strychnine-sensitive (GlyRStrySens) (AID 2283341). The essentials:
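Radioligand displacement on rat spinal cord membranes, 1 hr, filter scintillation read-out. Single-concentration duplicate screen at 25 uM; chemicals meeting threshold (e.g., 30% inhibition) rerun in concentration-response up to 50 uM. Loss of binding fitted versus DMSO.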

Assay [5] concerns the target bovine Gamma-Aminobutyric Acid Type A Receptor Agonist (GABAR Agonist), GABRA1 (gene 780973) (UniProt P08219). As to the kind of experiment: NVS_LGIC_bGABAR_Agonist: NovaScreen (NVS) Ligand-Gated Ion Channel Assay for bovine Gamma-Aminobutyric Acid Type A Receptor Agonist (GABAR Agonist) (AID 2283338). The essentials: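 Radioligand binding to bovine cerebellar membranes in agonist format, read by filter-based scintillation counting after 1 h. Primary screen in duplicate at 25 uM, with actives followed in concentration series. Gain of signal versus DMSO.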

The target in assay [6] is human Peripheral-type Benzodiazepine Receptor (PBR), TSPO (gene 706) (UniProt P30536). As to the kind of experiment: NVS_MP_hPBR: NovaScreen (NVS) Membrane Protein Assay for human Peripheral-type Benzodiazepine Receptor (PBR) (AID 2283331).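 Note: hits reduce radioligand binding relative to DMSO baseline.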 The procedure, abridged:
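Radioligand displacement on human colonic cell membranes, 1 h incubation; bound radioactivity by filtration and scintillation counting. Primary screen in duplicate at 25 uM single concentration, actives followed up in concentration series; loss of binding versus DMSO.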

Assay [7] addresses rat Peripheral-type Benzodiazepine Receptor (PBR), Tspo (gene 24230) (UniProt P16257). Put plainly: NVS_MP_rPBR: NovaScreen (NVS) Membrane Protein Assay for rat Peripheral-type Benzodiazepine Receptor (PBR) (AID 2283335). The essentials:
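Radioligand displacement, rat kidney membrane prep, 1 h exposure, filter-based scintillation read; DMSO baseline, loss-of-signal scored. Primary screen at 25 uM in duplicate, actives followed up in concentration series.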

Assay [8] concerns the target rat Glutamate, NMDA Agonist Site (GluNMDA), Grin1 (gene 24408) (UniProt P35439). Put plainly: NVS_LGIC_rGluNMDA_Agonist: NovaScreen (NVS) Ligand-Gated Ion Channel Assay for rat Glutamate, NMDA Agonist Site (GluNMDA) (AID 2283327). The procedure, abridged:
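Rat forebrain membranes, radioligand binding in the agonist-site protocol; 1 h after dosing; filter-based scintillation counting. Single-concentration duplicate screen at 25 uM, then concentration-response up to 50 uM for actives; gain-of-signal vs DMSO.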

Assay [9] concerns the target human Serotonin, 5-Hydroxytryptamine Receptor 3 (5HT3), HTR3A (gene 3359) (UniProt P46098). As to the kind of experiment: NVS_LGIC_h5HT3: NovaScreen (NVS) Ligand-Gated Ion Channel Assay for human Serotonin, 5-Hydroxytryptamine Receptor 3 (5HT3) (AID 2283325). The essentials: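 Radioligand displacement binding to human 5-HT3 from HEK293 membranes, read by filter-based scintillation counting after 1 h. Screen at 25 uM in duplicate; chemicals passing threshold were retested in concentration-response up to 50 uM.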

A short description of assay [10]: NVS_IC_rCaBTZCHL: NovaScreen (NVS) Ion Channel Assay for Calcium Channel, Type L, Benzothiazepine Site (CaBTZCHL) (AID 2283337). The procedure, abridged: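 Competitive displacement of a site-specific radioligand from rat cortex membranes, measured as signal loss against DMSO baseline by filter radiodetection after 1.5 h. Single-point 25 uM primary screen.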
Assay [11] deals with guinea pig Histamine Receptor (H2), gene 100729734. Put plainly: NVS_GPCR_gH2: NovaScreen (NVS) G Protein-Coupled Receptor Assay for guinea pig Histamine Receptor (H2) (AID 2283342). The procedure, abridged: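 Radioligand displacement on guinea pig striatal membranes, 1 h after dosing, filter-based scintillation counting; loss of signal versus DMSO. Single-point screen at 25 uM in duplicate, then concentration-response up to 50 uM.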

Assay [12] concerns the target bovine Gamma-Aminobutyric Acid Type A Receptor BDZ, alpha 5 site (GABARa5), GABRA5 (gene 523515) (UniProt Q08E50). Put plainly: NVS_LGIC_bGABARa5: NovaScreen (NVS) Ligand-Gated Ion Channel Assay for bovine Gamma-Aminobutyric Acid Type A Receptor BDZ, alpha 5 site (GABARa5) (AID 2283323). The essentials: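 Radioligand competitive displacement binding on bovine hippocampal membranes, read 1 hr after dosing by filter-based scintillation counting. Primary screen at 25 uM in duplicate; actives (e.g. ≥30% inhibition) then run in concentration-response up to 50 uM.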

Assay [13] has as its target rat Gamma-Aminobutyric Acid Type A Receptor BDZ, alpha 6 site (GABARa6), Gabra6 (gene 29708) (UniProt P30191). As to the kind of experiment: NVS_LGIC_rGABARa6: NovaScreen (NVS) Ligand-Gated Ion Channel Assay for rat Gamma-Aminobutyric Acid Type A Receptor BDZ, alpha 6 site (GABARa6) (AID 2283339). The procedure, abridged:
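Rat cerebellar membranes; radioligand binding, filtration and scintillation counting, read 1 h after dosing. Single-concentration duplicate screen at 25 uM, then concentration-response up to 50 uM for actives; loss of signal fitted versus DMSO baseline.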

Assay [14] deals with Voltage-gated inwardly rectifying potassium channel KCNH2 (Homo sapiens) (UniProt Q12809). Put plainly: NVS_IC_hKhERGCh: NovaScreen (NVS) Ion Channel Assay for human Potassium Channel ERG (KhERGCh) (AID 2283333). The essentials: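 Cell-free radioligand competition binding on hERG protein extracted from CHO cells, read by filter-based scintillation counting 0.75 h after dosing. Primary screen at 25 uM in duplicate, actives followed in concentration series. Signal loss fitted versus DMSO.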
Chain of Voltage-gated inwardly rectifying potassium channel KCNH2 (Homo sapiens) (Q12809 whole entry, looked up): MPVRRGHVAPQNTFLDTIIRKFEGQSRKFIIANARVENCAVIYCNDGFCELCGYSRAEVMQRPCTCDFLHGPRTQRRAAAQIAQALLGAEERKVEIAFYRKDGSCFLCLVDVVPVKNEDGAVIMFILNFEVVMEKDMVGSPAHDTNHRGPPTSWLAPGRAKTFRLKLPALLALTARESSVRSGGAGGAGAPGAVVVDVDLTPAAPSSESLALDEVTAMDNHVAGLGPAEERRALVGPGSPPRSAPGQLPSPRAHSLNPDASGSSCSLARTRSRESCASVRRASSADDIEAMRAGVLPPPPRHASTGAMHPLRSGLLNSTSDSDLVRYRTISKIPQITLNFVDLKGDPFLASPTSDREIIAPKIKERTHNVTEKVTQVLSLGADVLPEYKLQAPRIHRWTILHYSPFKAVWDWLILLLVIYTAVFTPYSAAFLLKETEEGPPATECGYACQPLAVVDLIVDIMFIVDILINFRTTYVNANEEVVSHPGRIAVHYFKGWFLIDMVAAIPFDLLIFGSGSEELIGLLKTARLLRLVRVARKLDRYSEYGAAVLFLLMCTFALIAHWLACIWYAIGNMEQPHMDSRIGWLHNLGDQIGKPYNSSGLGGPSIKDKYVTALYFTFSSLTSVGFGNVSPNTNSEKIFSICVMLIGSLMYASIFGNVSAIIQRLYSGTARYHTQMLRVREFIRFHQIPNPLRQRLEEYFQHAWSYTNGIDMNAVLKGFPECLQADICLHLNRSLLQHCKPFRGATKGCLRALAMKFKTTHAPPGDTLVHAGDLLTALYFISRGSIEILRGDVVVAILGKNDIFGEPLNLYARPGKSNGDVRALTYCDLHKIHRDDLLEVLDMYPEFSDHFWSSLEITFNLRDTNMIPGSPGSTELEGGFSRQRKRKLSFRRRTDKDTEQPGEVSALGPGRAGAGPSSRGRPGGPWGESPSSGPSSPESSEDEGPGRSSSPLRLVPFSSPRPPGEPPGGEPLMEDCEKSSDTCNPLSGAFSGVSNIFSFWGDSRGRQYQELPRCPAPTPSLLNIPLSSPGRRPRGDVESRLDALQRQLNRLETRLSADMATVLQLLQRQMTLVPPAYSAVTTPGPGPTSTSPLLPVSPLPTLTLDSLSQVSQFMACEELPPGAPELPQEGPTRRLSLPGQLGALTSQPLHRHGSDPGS

Several values for one entry are separate records, joined by “and”; a condition that tells them apart may be missing. Equal values may be shown once. Results filed as inconclusive are left out. Some structures have more than one record in an assay (separate samples or runs), and their calls can disagree. Activity calls are given as the source filed them. Rule for the calls: active = hit-call score of the fitted dose curve at least 0.9, where 1 is the maximum; inconclusive = response in the unintended direction; inactive = score below 0.9.

Chain of rat Peripheral-type Benzodiazepine Receptor (PBR), Tspo (gene 24230) (P16257 whole entry, looked up): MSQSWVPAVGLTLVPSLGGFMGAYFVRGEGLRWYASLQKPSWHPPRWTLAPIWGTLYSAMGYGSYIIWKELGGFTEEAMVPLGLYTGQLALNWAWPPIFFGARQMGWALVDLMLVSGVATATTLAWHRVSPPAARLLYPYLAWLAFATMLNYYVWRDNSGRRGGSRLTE
Chain of rat Oxytocin Receptor (OXT), Oxtr (gene 25342) (P70536 whole entry, looked up): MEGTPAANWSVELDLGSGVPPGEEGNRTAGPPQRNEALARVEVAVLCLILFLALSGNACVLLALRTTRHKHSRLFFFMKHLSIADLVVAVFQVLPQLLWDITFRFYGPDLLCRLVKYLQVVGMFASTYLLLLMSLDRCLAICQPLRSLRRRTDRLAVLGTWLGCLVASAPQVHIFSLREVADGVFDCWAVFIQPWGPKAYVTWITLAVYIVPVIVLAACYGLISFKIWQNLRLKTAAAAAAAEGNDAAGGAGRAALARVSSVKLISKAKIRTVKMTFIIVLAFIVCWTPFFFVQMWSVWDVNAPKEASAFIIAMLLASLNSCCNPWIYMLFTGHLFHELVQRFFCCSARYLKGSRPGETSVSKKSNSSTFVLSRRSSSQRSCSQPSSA
Chain of human Peripheral-type Benzodiazepine Receptor (PBR), TSPO (gene 706) (P30536 whole entry, looked up): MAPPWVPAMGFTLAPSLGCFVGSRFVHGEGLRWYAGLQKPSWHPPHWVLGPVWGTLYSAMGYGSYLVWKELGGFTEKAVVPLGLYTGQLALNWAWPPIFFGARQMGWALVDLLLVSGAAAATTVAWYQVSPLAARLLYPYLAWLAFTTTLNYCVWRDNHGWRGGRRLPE
Chain of rat Glycine Receptor, Strychnine-sensitive (GlyRStrySens), Glra1 (gene 25674) (P07727 whole entry, looked up): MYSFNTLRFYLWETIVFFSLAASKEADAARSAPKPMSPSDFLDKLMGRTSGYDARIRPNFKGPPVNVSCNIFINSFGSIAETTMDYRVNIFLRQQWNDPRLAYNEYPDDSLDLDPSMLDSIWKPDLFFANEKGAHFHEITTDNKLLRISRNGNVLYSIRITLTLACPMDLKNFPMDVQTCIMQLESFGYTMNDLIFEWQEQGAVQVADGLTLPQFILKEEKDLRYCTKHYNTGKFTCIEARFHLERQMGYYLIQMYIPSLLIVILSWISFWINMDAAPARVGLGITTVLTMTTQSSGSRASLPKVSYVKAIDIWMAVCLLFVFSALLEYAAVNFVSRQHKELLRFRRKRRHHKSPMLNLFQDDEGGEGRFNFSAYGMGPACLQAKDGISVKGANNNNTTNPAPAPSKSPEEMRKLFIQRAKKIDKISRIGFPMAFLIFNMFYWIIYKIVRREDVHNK
Chain of bovine Gamma-Aminobutyric Acid Type A Receptor Agonist (GABAR Agonist), GABRA1 (gene 780973) (P08219 whole entry, looked up): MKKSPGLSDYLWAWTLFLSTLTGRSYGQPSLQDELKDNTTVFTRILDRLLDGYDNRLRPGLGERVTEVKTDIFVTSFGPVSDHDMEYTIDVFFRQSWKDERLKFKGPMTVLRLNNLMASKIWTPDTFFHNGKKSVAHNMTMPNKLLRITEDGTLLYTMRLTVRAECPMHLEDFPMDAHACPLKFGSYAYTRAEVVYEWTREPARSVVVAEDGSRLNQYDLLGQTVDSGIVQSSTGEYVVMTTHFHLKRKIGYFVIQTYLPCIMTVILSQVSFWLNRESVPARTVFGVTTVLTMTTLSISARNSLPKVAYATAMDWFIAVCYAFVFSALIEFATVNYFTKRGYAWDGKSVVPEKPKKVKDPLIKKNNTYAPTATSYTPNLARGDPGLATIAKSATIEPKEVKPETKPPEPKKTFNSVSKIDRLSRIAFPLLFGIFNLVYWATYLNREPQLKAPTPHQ
Chain of human Serotonin, 5-Hydroxytryptamine Receptor 3 (5HT3), HTR3A (gene 3359) (P46098 whole entry, looked up): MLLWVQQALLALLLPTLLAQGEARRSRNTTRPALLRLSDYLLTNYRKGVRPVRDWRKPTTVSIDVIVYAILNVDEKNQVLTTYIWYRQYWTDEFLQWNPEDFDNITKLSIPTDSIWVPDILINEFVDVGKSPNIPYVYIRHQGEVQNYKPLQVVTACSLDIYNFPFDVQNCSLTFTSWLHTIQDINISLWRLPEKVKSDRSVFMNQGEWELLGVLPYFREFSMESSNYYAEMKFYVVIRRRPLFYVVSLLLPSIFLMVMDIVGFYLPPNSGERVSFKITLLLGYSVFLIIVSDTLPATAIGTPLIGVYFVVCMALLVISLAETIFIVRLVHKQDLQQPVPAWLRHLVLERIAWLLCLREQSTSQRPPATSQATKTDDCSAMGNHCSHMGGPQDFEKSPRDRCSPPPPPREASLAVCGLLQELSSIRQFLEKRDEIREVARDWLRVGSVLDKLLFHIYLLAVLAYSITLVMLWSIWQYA
Chain of bovine Gamma-Aminobutyric Acid Type A Receptor BDZ, alpha 5 site (GABARa5), GABRA5 (gene 523515) (Q08E50 whole entry, looked up): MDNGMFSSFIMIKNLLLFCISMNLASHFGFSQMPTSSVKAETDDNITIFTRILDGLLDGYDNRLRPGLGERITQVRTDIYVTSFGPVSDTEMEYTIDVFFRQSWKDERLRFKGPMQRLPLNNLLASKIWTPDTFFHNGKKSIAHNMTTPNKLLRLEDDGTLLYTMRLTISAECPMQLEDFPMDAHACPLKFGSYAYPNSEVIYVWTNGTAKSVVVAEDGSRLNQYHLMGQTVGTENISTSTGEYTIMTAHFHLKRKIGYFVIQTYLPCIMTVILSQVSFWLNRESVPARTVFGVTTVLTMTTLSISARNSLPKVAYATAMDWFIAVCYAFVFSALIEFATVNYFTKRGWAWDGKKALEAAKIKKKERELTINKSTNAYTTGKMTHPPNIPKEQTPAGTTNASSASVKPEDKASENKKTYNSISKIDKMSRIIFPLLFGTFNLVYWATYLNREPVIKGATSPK
Chain of rat Gamma-Aminobutyric Acid Type A Receptor BDZ, alpha 6 site (GABARa6), Gabra6 (gene 29708) (P30191 whole entry, looked up): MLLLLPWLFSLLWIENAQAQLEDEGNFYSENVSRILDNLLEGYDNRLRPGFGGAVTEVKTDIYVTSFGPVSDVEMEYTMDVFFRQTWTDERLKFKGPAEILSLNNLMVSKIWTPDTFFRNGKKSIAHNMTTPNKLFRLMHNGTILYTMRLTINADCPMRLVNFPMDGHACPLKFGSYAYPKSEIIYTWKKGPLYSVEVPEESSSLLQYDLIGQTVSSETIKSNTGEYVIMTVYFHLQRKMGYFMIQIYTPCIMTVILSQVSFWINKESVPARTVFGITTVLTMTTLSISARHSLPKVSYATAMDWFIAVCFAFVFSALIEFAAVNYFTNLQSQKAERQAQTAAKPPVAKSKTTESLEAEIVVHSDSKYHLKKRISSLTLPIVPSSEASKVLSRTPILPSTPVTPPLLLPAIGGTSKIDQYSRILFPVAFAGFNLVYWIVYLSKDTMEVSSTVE

Turning to `O=NN(c1ccccc1)c1ccccc1`, in assay [1], the compound was called inactive.
Turning to `O=C(NC(=O)c1cc(F)c(F)cc1Cl)Nc1cc(F)ccc1N1CCC(C(=O)O)CC1`, the call in [2], in assay [3] and in [4] was inactive.
Turning to `c1cc2ccc3cccc4ccc(c1)c2c34`, the outcome in assay [5] was inactive.
Regarding `Cc1ccccc1CO[C@@H]1C[C@@]2(C(C)C)CC[C@]1(C)O2`, in assay [6], the AC50 is 8.27 µM (active). Also, in assay [7], the compound was classed as inactive.
With `Oc1ccc(C(c2ccc(O)cc2)(C(F)(F)F)C(F)(F)F)cc1`, the AC50 in assay [8] is 19.5 µM (active); in assay [2] it was 13.6 µM (active); in assay [7] it was 6.31 µM (active); in assay [1], 19.8 µM (active). The call in assay [7] and in assay [4] was inactive.
Consider `CCCCCCCCCC[N+](C)(C)CCCCCCCCCC`, for which the compound was classed as inactive in [9] and in assay [5]. Also, the AC50 was 18.6 µM (active) in [2], 21.5 µM (active) in [6], 4.34 µM (active) in assay [10] and 9.87 µM (active) in assay [11].
For the compound `Cc1cc(O)ccc1Cl`, the concentration at half-maximal activity (AC50) in [6] was 2.64 µM (active).
In the case of `Cc1cc(-c2ccc(N)c(C)c2)ccc1N`, the AC50 in assay [7] was 13.7 µM (active).
Turning to `O=C(N[C@H]1CN2CCC1CC2)c1cc2ccoc2cn1`, in assay [9], the AC50 is 1.35 µM (active).
`CC(C)(c1ccccc1)c1ccc(O)cc1`: the compound was called inactive in assay [6], in [7] and in assay [3].
For `Cc1cc2c3c(c1)C(c1ccccc1)=N[C@@H](NC(=O)c1ccncc1)C(=O)N3CC2`, the AC50 in assay [12] is 1.43 µM (active); in assay [7] it was 9.63 µM (active). In [13], the outcome was inactive.
Take `CC1=C2C[C@H]3[C@@H](CC=C4C[C@@H](O)CC[C@@]43C)[C@@H]2CC[C@]12O[C@@H]1C[C@H](C)CN[C@H]1[C@H]2C`: the result in assay [10] was inactive.
Turning to `CCSC(=O)N(CC)C1CCCCC1`, the result in assay [8], in assay [6] and in [7] was inactive.
Consider `Oc1ccc(Cl)cc1Cl`, for which the outcome in assay [14] was inactive.
Turning to `CCC(C)(c1ccc(O)cc1)c1ccc(O)cc1`, the AC50 was 16.4 µM (active) in [8]; 9.64 µM (active) and 2.96 µM (active) and 14.1 µM (active) in [6]; 6.5 µM (active) in assay [7]. For the same compound, the outcome in [7] and in [11] was inactive.
